This is an account of results in PMC10726135, “HNF4α isoforms regulate the circadian balance between carbohydrate and lipid metabolism in the liver”.

The full ranking holds about 18,000 sequences; the median of “log2 normalized intensity” is about 0.39, and the highest 2% start at about 6.6. Shown is part of a subset that was picked to be rich in the highest values.

This experiment addresses T1, HNF4alpha2 (COS-7 nuclear extract) (Homo sapiens, UniProt P41235 1-474).
T1 sequence: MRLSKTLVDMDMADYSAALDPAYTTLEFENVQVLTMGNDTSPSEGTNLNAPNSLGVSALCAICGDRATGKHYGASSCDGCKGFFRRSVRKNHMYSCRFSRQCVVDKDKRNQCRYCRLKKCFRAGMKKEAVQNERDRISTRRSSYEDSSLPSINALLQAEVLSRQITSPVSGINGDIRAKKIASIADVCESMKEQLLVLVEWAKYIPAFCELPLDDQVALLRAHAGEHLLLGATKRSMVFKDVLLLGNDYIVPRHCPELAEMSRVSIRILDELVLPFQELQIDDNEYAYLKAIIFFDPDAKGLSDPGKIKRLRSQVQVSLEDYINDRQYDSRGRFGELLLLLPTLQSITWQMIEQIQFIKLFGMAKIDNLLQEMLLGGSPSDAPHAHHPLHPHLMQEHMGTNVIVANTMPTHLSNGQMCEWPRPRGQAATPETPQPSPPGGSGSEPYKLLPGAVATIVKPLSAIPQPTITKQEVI
The experiment in a line: protein-binding microarray; COS-7 nuclear extract on double-stranded Agilent 4x180k PBM; binding buffer, salt, pH and temperature not given in the material; high values mean tight binding. Conditions: chain copies: 2; label: 3' end of strand 1 on the slide; dsDNA, one strand shown. In outline:
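Nuclear extracts came from COS-7 cells transiently transfected by CaPO4 with a human HNF4α isoform expression vector. They were applied to a custom Agilent SurePrint G3 4x180k array of ~60-nt oligonucleotides, made double-stranded, with ~44,000 test sequences spotted in quadruplicate. Bound HNF4α was imaged at 2-µm resolution on an Agilent G2565CA scanner. Binding signal was taken as background-corrected, normalized gProcessedSignal from Agilent software.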
Turning to “GGCCTTTGGACCCAGACTGAATCACACTACGCCTAGGGAGATTAGAGTATCGGTCGA”, the binding signal amounted to 3.76 log2 normalized intensity.
To “TTGCCCTTCTTGGATGCCCTTCCCTAACCCGCCTAGGGAGATTAGAGTATCGGTCGA” belongs 2.66 log2 normalized intensity.
Turning to “ACGTGGCAATCATTCTGTCTGCCTTCAGGCGCCTAGGGAGATTAGAGTATCGGTCGA”, the binding signal came to -0.947 log2 normalized intensity.
Regarding “TTCCACCTGGAATGCACTTGTTCCGGATAGGCCTAGGGAGATTAGAGTATCGGTCGA”, the binding signal stood at 1.11 log2 normalized intensity.
To “CTCTGTGCTCCCAGTTCCCTCATTAGTAACGCCTAGGGAGATTAGAGTATCGGTCGA” belongs 1.33 log2 normalized intensity; to “TTCCTGGATTGTGAAACACAGGACTTGATCGCCTAGGGAGATTAGAGTATCGGTCGA”, 0.71 log2 normalized intensity; to “TGCTCCAGTAAAAGCTCTACCTGACCTCCCGCCTAGGGAGATTAGAGTATCGGTCGA”, 2.94 log2 normalized intensity.
Then “GTAGAGACCTGTCTTCCTGGTGACCTTTGTGCCTAGGGAGATTAGAGTATCGGTCGA”, with 7.11 log2 normalized intensity; and “TCACAAAGGGCTGAGGTTAAAGTCCACATTGCCTAGGGAGATTAGAGTATCGGTCGA”, with 7.04 log2 normalized intensity.
To “CTCATGTGGTCCTAAAATTGACCTTTGATCGCCTAGGGAGATTAGAGTATCGGTCGA” belongs 10.5 log2 normalized intensity; to “CTCCCTTTGATGCGGTCAGAGTTCATTTGGGCCTAGGGAGATTAGAGTATCGGTCGA”, 3.48 log2 normalized intensity.
In the case of “CTTTGTAGCACTTTGGACCTCCACTTTGGAGCCTAGGGAGATTAGAGTATCGGTCGA”, the binding signal was determined as 3.1 log2 normalized intensity.
Then “GATGGAGATCATCCTGCAGTTCCTGATCTTGCCTAGGGAGATTAGAGTATCGGTCGA”, with -0.826 log2 normalized intensity.
To “CCTTTACCCTGACCTGTCAAGCAATGATCTGCCTAGGGAGATTAGAGTATCGGTCGA” belongs 1.25 log2 normalized intensity; to “AGCCTCTCACAGTAGCCCAGGTCCTTTGGTGCCTAGGGAGATTAGAGTATCGGTCGA”, 0.178 log2 normalized intensity; to “CCTCAATGCTATCTCCCAGTTCTTTTGACCGCCTAGGGAGATTAGAGTATCGGTCGA”, 2.52 log2 normalized intensity.
To “CGCTCTGAGTGACCTTTCACCCGCGCCCAGGCCTAGGGAGATTAGAGTATCGGTCGA” belongs 5.48 log2 normalized intensity.
In the case of “TGCCCAGCTTGAATCACTCACTGACCTCTTGCCTAGGGAGATTAGAGTATCGGTCGA”, the binding signal was found to be 3.98 log2 normalized intensity.
In the case of “CAAGCTTGATCCAGGATCCTTCTTGACCAGGCCTAGGGAGATTAGAGTATCGGTCGA”, the binding signal was found to be 0.316 log2 normalized intensity.
Then “TCTTTTTGCCACTAGGGGTCACTGTCACATGCCTAGGGAGATTAGAGTATCGGTCGA”, with 2.7 log2 normalized intensity; and “TGAGAATCTGACCTTTGGTTAACTTCTTAAGCCTAGGGAGATTAGAGTATCGGTCGA”, with 4.02 log2 normalized intensity; and “ATTCTCTTATCTACTTTAAGATTTGACCCTGCCTAGGGAGATTAGAGTATCGGTCGA”, with 5 log2 normalized intensity.
Then “GAGTGTCCTGCCCCCTGGAGGAGTGAGGGAGCCTAGGGAGATTAGAGTATCGGTCGA”, with 1.34 log2 normalized intensity.
Turning to “AAAATATGGACTTTGGAATTAAGAAAAGCTGCCTAGGGAGATTAGAGTATCGGTCGA”, the binding signal stood at 5.25 log2 normalized intensity.
